# Compounds with a hit are over-represented: about 9.2% of the library has one in this group of screens.
# ALDH1A1 block: qHTS Assay for Inhibitors of Aldehyde Dehydrogenase 1 (ALDH1A1); AID 1030, 2008; Potency, µM (doses to about 75.3 µM), without a hit: top-dose activity, negative = inhibition, usual class: inhibitors; Aldehyde dehydrogenase 1A1 (Homo sapiens), P00352; 220,000 compounds, 7.3% hits; Purified ALDH1A1, NADH fluorescence, propionaldehyde substrate;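 note: plate controls were no enzyme wells and a reference inhibitor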
# Lamin A splicing: qHTS Assay for Modulators of Lamin A Splicing | HeLa LMNA splicing GFP/RFP minigene ratio, 48 h | Potency, µM (top dose mostly 46.1 µM), inactives show top-dose ratio change, negative = inhibition, most hits filed as inhibitors | 200,000 compounds, 0.01% hits; active = well fitted inhibition curve with a large enough effect in the signal ratio, with a control signal flat, not every such curve was filed as active; inconclusive = small, poorly fitted or top-dose-only effect, or effect the other way, or a change in a side signal; the % refers to the signal ratio; note: % is set by controls: 0 for no effect and ±100 for the full control effect
#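 Read-out is the ratio of GFP to DsRed2 object intensity, acquired by 488 nm laser-scanning cytometry on HeLa lamin A-EGFP minigene reporter cells. Compound incubation 48 hrs at 37 °C in Opti-MEM with 2% FBS; DMSO 0.5% final.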
# JMJD2E inh: qHTS Assay for Inhibitors of Human Jumonji Domain Containing 2E (JMJD2E); Potency, µM (doses to about 57.1 µM), for inactives: top-dose activity change, negative = inhibition, actives largely listed as inhibitors; JMJD2E catalytic domain, FDH-coupled NADH fluorescence (FDH is formaldehyde dehydrogenase); AID 2147, 2009; 230,000 compounds, 1.6% hits; Lysine-specific demethylase 4E (Homo sapiens), B2RXH2;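 note: 0% = wells with enzyme and -100% = buffer wells without enzyme; nearly all actives have a fitted effect of over 50% in size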
# HTT cytoprotect: qHTS Multiplex Assay to Identify Dual Action Probes in a Cell Model of Huntington: Cytoprotection (ATP). PC12 HTT-Q103 induced, cytoprotection, ATP luminescence, 40 h. Potency, µM (series often up to 56.4 µM), without a hit: cytoprotection (ATP increase), hits mostly activators. 230,000 compounds, 0.14% hits. AID 1471, 2008; active = well fitted curve in the direction sought with a large enough effect; inconclusive = small, poorly fitted or top-dose-only effect, or another doubt; inactive = no such curve, though single readings can be large; an effect the other way counts as inactive or inconclusive; note: % of control where 0% means no effect; nearly all actives have a fitted effect of over 45% in size
#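 Readout: ATPlite luminescence (ATP level). Model: stable PC12, inducible Htt exon1 Q103-GFP. Inducer: tebufenozide, 100 nM final. Compounds: dose series. No G418 in medium.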
# HttQ103 aggreg: qHTS Multiplex Assay to Identify Dual Action Probes in a Cell Model of Huntington: Aggregate Formation (GFP) | PC12 HttQ103-GFP aggregates, Acumen cytometry, 40 h | Potency, µM (top dose mostly 46.1 µM), for the others: at the highest dose activity change, negative = inhibition, actives largely listed as inhibitors | 220,000 compounds, 1.1% hits | AID 1688, 2009; active = well fitted curve in the direction sought with a large enough effect; inconclusive = small, poorly fitted or top-dose-only effect, or another doubt; inactive = no such curve, though single readings can be large; an effect the other way counts as inactive or inconclusive; note: % is set by controls: 0 for no effect and ±100 for the full control effect; nearly all actives have a fitted effect of over 60% in size
#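 Quantitative HTS on tebufenozide-induced (100 nM) PC12 cells stably expressing polyQ103 Huntingtin exon 1–GFP. Reduction of bright GFP aggregates, detected by laser scanning cytometry after lysis, identified actives across the titration.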
# HPGD inh: qHTS Assay for Inhibitors of HPGD (15-Hydroxyprostaglandin Dehydrogenase); purified HPGD, NADH fluorescence kinetic, PGE2 substrate; Potency, µM, for inactives: at the highest dose activity change, negative = inhibition, usual class: inhibitors; 150,000 compounds, 4.3% hits; AID 894, 2007; note: % is set by controls: 0 for no effect and ±100 for the full control effect
# Target sequence (P15428 whole entry, looked up): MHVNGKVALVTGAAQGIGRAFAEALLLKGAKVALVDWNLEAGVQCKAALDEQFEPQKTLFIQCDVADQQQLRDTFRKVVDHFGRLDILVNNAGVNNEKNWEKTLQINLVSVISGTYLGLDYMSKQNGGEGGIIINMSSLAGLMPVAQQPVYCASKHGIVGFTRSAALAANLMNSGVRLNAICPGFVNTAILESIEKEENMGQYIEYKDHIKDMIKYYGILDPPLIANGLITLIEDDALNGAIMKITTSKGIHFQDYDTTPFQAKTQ
#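 20 nM HPGD preincubated 15 min at room temperature with compound in 50 mM Tris-HCl pH 8, 0.01% Tween 20. Started with 1 mM NAD+ and 30 uM prostaglandin E2; NADH fluorescence (360/450 nm) read 5 times over 30-s intervals, last minus first.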
# Active calls of the source: *; ? = inconclusive; / = not tested or not shown; [ ] = dose if it differs, or a comment. Unless noted, calls come from the whole dose curve; as a rule, active = well fitted inhibition curve with a large enough effect (not every such curve was filed as active); inconclusive = small, poorly fitted or top-dose-only effect, or another doubt; inactive = no such curve, though single readings can be large or run the other way. Potency is the fitted concentration of half-maximal effect.
SMILES,ALDH1A1 block,Lamin A splicing,JMJD2E inh,HTT cytoprotect,HttQ103 aggreg,HPGD inh
CCCC(=O)Cl,4%,/,/,-3%,/,-2%
Oc1cc(Cl)c(Cl)cc1Cl,-2%,/,/,-8%,-6%,5.6µM*
c1ccc(C[N+]23CN4CN(CN(C4)C2)C3)cc1,-3%[13.5 µM],/,/,-6%[10 µM],/,-4%
C=CCCN1C[C@@H]2C[C@H](C1)c1cccc(=O)n1C2,/,/,/,7%,/,/
O=C(CCN1CC2CCC(CC2)C1)c1cccs1,0.071µM*,/,/,10%[10 µM],/,1%
Cc1c(N=Nc2c(O)n(Cc3ccccc3)c(=O)[nH]c2=O)c(=O)n(-c2ccccc2)n1C,-5%,?,7.1µM*,10%[0.074 µM],-27%,?
COc1ccc(CCn2c(O)c(C=NCCN3CCCCC3)c(=O)[nH]c2=O)cc1OC,-7%,-2%,1%,6%,-9%,-9%
COc1ccc(CN2C(=O)NC(=O)/C(=C/c3cc(OC)c(OC)c(OC)c3)C2=O)cc1,/,/,-7%,-10%[10 µM],4%[9.22 µM],/
O=c1[nH]c(=S)n(C2CC2)c(O)c1/C=N/Nc1ccccc1,3.2µM*,?,?,1%[10 µM],9%,-18%
O=C1NC(=O)N(c2ccccc2)C(=O)/C1=C\c1ccc([N+](=O)[O-])s1,/,/,?,-3%[10 µM],-11%[9.22 µM],/
Nc1ccccc1-c1ccccc1,?,/,/,-15%,/,-12%
COc1ccc(-n2c(C)nc3cc(C(=O)N4CCC5(CC4)OCCO5)ccc32)cc1,?,-11%,-4%,14%[1.9 µM],0%,13µM*
C=CCN1C(=O)NC(=O)C(Cc2ccc(OC)c(OC)c2)C1=O (stereo unspecified),25µM*,-11%,?,-17%[10 µM],?,-6%
CC([C@H](O)c1ccccc1)N(C)C (stereo partly specified),20µM*,-10%,?,-4%,-7%,-1%
Cc1ccc(N2C(=O)NC(=O)C3(Cc4ccccc4N4CCN(c5ccccc5)CC43)C2=O)cc1 (stereo unspecified),22µM*,0%,-6%,-32%,-13%,/
O=[N+]([O-])c1cc2c(cc1CNCCc1ccc3c(c1)OCO3)OCO2,28µM*,-10%,1%,2%[10 µM],3%,-3%
C/C(=N\NC(N)=S)C12CC3CC(CC(C3)C1)C2,?,?,-11%,3.2µM*,-9%,-3%
COc1ccc(CCn2c(O)c(C=NCc3ccc4c(c3)OCO4)c(=O)[nH]c2=O)cc1OC,5µM*,4%,2%,-22%,8%,-4%
[N-]=[N+]=NCC(=O)c1c[nH]c(=O)[nH]c1=O,-6%[13.5 µM],/,/,9%[10 µM],/,-13%
COc1ccc2ccc(O)c(CN3CC=C(c4ccccc4)CC3)c2c1,?,?,?,20%,33%,/
O=C1NC(=O)N(CCC2=CCCCC2)C(=O)/C1=C/c1cccs1,/,/,-8%,-7%[10 µM],-2%[9.22 µM],/
CCN(N=O)C(N)=O,-13%,/,/,-39%,/,-2%
Cn1c(=O)c2c(nc(N/N=C/c3c(O)n(-c4ccccc4)c(=S)[nH]c3=O)n2C)n(C)c1=O,8.9µM*,-10%,25µM*,-15%[10 µM],-2%,-22%
O=C(OC1Cc2c(O)cc(O)cc2OC1c1cc(O)c(O)c(O)c1)c1cc(O)c(O)c(O)c1 (stereo unspecified),?,-18%,2.5µM*,/,/,14µM*
CCN(CC)C(=O)c1ccc(N2C(=O)C3CC=C(Cl)CC3C2=O)cc1 (stereo unspecified),-6%,6%,6%,-7%,4%,13µM*

# Screening data as filed in PubChem.
